Anthrax LF prot: anthrax lethal factor protease inhibition | P15917 | multiplex microsphere protease cleavage assay, LF | inhibition, % at 10 µM | AID 588501 | 0.12% of 360,000 active; note: plate controls were buffer without enzyme for full effect and enzyme alone for no effect
BoNT-A LC inh2: blocks Botulinum neurotoxin A light chain protease; multiplex microsphere protease substrate cleavage, flow cytometry; inhibition, % at 10 µM; 0.17% of 360,000 active; AID 588499; note: plate controls were buffer without enzyme for full effect and enzyme alone for no effect
Autofluor counter: counter-screen for toxin protease inhibitors: compound fluorescence; compound autofluorescence counterscreen, microsphere flow cytometry; stronger effect = higher value; fluorescence intensity (no concentration beside the values); 3.1% of 360,000 active; in the data active = fluorescence intensity above about 16000; inconclusive = no clear call, values can overlap the other calls
MazEF act: increases E. coli MazEF RNase cleavage of RNA. FAM/BHQ RNA-DNA oligo cleavage fluorescence, 5 h. activation, % at 20 µM. 0.32% of 350,000 active. AID 504720; in the data active = activation above about 50%
Target sequence (P0AE70 whole entry, looked up): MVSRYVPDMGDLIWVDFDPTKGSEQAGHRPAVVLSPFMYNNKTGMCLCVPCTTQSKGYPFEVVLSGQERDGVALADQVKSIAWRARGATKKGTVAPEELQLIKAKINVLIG
BoNT F protease: inhibitors of Botulinum neurotoxin F light chain protease. Multiplex microsphere protease cleavage assay, flow cytometry. 0.22% of 360,000 active. AID 588497. inhibition, % at 10 µM; in the data active = inhibition above about 35%, passing the limit was not always enough; inconclusive = no clear call, values can overlap the other calls; note: plate controls were buffer without enzyme for full effect and enzyme alone for no effect
The depositor's hits bear a star; ? = inconclusive; · = no result given; + = active, no number; ! = not confirmed by another sample. Hits are enriched below; roughly 3.6% of the tested compounds scored in any of these assays. Cut-off read from the data, not from the text of the source, unless noted: active = inhibition above about 30%; inconclusive = no clear call, values can overlap the other calls; inactive = below that.

SMILES	Anthrax LF prot	BoNT-A LC inh2	Autofluor counter	MazEF act	BoNT F protease
CCOC(=O)c1oc2cccc(O)c2c1CN(Cc1ccccc1)C(C)=O	0.6	?	20279*	6.4	-0.5
CCCCn1c(SCC(=O)Nc2cc(C)on2)nc2c1c(=O)n(C)c(=O)n2C	-0.6	0.2	9657	-2.5	-2.9
COC(=O)Nc1sc2c(c1C(=O)NCc1ccco1)CCC2	-2.5	?	20826*	-2.7	1.0
COc1c(C=NNC(N)=O)c(OC)c(OC)c2c1CCO2	0.7	-6.5	3934	-0.5	4.0
CC(C)(C)c1cc(CNC(=O)C2CCC(=O)N(Cc3ccccc3F)C2)[nH]n1 (stereo not given)	5.8	-0.3	3644	3.4	-2.1
CCOC(=O)c1[nH]c(C)c(C(=O)N(C)Cc2ccccc2)c1C	2.5	3.2	18491*	-6.5	1.0
CC1(C(=O)N2CCCCC2)CCN1C(=O)C1(c2ccccc2)CC1 (stereo not given)	-1.2	-0.3	3602	·	-1.4
O=C(COc1ccc(S(=O)(=O)N2CCCC2)cc1Cl)NC1CC1	-2.7	-2.4	24369*	8.4	-0.1
Cc1ccc(C2CC(c3cccs3)n3nc(N)nc3N2)cc1 (stereo not given)	2.2	0.9	16364*	-0.8	-1.5
O=C(CC(NC(=O)c1ccccc1Cl)c1ccccc1)Nc1ccc2c(c1)OCO2 (stereo not given)	0.3	0.7	20052*	0.2	-0.1
COc1cc(NC(=O)CCN2CC(C)OC(C)C2)cc(OC)c1 (stereo not given)	3.0	1.4	3885	4.8	11.1
CCCCSCc1ccc(C(=O)O)o1	0.0	3.0	20913*	2.7	6.0
Cc1cccc(/C=N/NC(=O)c2ccccc2OCc2cccc(Br)c2)n1	-8.2	-3.5	3562	-1.2	-13.3
Cc1ccc2cc(C(c3nnnn3Cc3ccccc3)N3CCc4ccccc43)c(=O)[nH]c2c1C (stereo not given)	-0.8	0.7	20150*	-16.1	2.3
CC(C)CC(=O)NC1(C(F)(F)F)C(=O)N(Cc2ccccc2)C2=C1C(=O)CC(C)(C)C2 (stereo not given)	-2.9	2.3	21893*	11.5	4.3
Cc1c(OC(=O)c2ccc([N+](=O)[O-])cc2)c2c(c[n+]1C)COC(C)(C)OC2	1.5	-0.2	2477	4.3	-9.3
CC(=O)Oc1oc(-c2ccccc2)nc1C=Nc1ccc(N(C)C)cc1	14.9	0.4	4059	11.1	?
CCC(=NCc1ccccc1)c1c(C(F)(F)F)[nH]n(-c2nc3ccccc3s2)c1=O	-3.7	-1.7	16663*	5.8	-2.2
CCCn1nnnc1NC(=O)c1cc(Cl)ccc1Cl	-3.2	-0.9	9391	0.5	6.2
CC(O)(CS(=O)(=O)c1ccccc1)C(=O)Nc1cccc(C(F)(F)F)c1 (stereo not given)	0.3	-0.7	21019*	5.1	0.3
Cc1noc(C)c1CSCC(=O)N(C)CC(=O)Nc1ccccc1C(F)(F)F	2.8	-0.6	6406	5.6	4.3
CC1(C)CC(=O)C(C=NCCN2CCN(C(=S)Nc3ccc(F)cc3)CC2)=C(O)C1	-5.5	?	16455*	-3.6	-5.1
COc1ccc(OC)c(CCNC(=O)CC2(CC3=NS(=O)(=O)c4ccccc4N3)CCCC2)c1	-10.5	-0.3	4113	2.8	7.1
COc1cccc(NC(=O)CSc2nc3c(c(-c4ccco4)c2C#N)CCCC3)c1	-5.6	?	23093*	-36.5	1.0
CC(C)OP(=O)(OC(C)C)C(NC(=O)c1ccc(Br)cc1)c1ccccc1 (stereo not given)	-0.6	-1.6	21425*	1.5	-1.2
SMILES	Anthrax LF prot	BoNT-A LC inh2	Autofluor counter	MazEF act	BoNT F protease
CCOCC(=O)Nc1c(C(=O)Nc2ccc(OC)cc2OC)oc2ccccc12	-1.4	?	24944*	-0.8	-0.9
O=c1[nH]c(=S)[nH]c2c1C(c1ccc(F)cc1)OC(CCOCc1ccccc1)C2 (stereo not given)	-6.2	-0.6	5818	·	4.3
COc1ccc2c(c1)c1ncn(CCN3CCNCC3)c(=O)c1n2C	-2.1	2.5	22441*	1.0	2.1
C[C@H](CO)N1C[C@H](C)[C@H](CN(C)C(=O)Nc2ccc(C(F)(F)F)cc2)Oc2ncc(-c3cccnc3)cc2C1=O	-1.8	-0.3	3781	-3.7	-3.5
O=C(N1CCOCC1)N1CCN(c2nc(-c3ccccc3)cs2)CC1	1.7	0.6	22285*	-1.8	0.2
CCOC(=O)CC1(C)c2nc(NC(C)=O)sc2Cc2sc(NC(C)=O)nc21	-9.3	0.7	6214	·	-5.9
COc1ccc(CCNC(=O)COC(=O)c2ccccn2)cc1	1.3	0.1	3925	2.9	7.2
O=C(Nc1ccccc1C(=O)N1CCOCC1)c1ccc(Br)cc1	-4.3	0.4	5991	-2.8	-5.2
COc1ccc(CNC(=O)CC2C[C@H](C(=O)N3CCOCC3)[C@@]3(CCC4CCCC4)c4[nH]c5ccccc5c4CCN3C2=O)cc1OC (stereo not given in full)	-1.1	-0.1	3902	4.4	-3.4
O=C1C2ON(c3ccccc3)C(c3ccncc3)C2C(=O)N1c1ccc(N2CCOCC2)cc1 (stereo not given)	-7.4	0.1	4223	8.4	-0.7
CC(C)OCCCNC(=O)[C@H]1N2C(=O)c3ccccc3C2SC1(C)C (stereo not given in full)	5.9	1.0	3116	4.2	-7.8
CCC(NC(=O)c1cccc(Cn2nc(C)c([N+](=O)[O-])c2C)c1)c1ccc(C(C)C)cc1 (stereo not given)	-1.6	1.0	22838*	-8.4	-1.4
CCCCOCCCNC(=O)C[C@@H]1C[C@@]2(C(=O)OC)CCCCC=C2N(Cc2ccco2)C1=O	-8.6	0.1	6270	·	-10.6
COc1ccc(-c2cc(=O)n(-c3nc4ccccc4[nH]3)[nH]2)cc1	9.5	?	23993*	-0.9	1.7
COCCCn1c(=O)/c(=C\c2ccccc2OC(F)F)s/c1=C(/C#N)C(=O)NCCOC	-13.1	-0.4	4543	82.6*	-7.1
O=C1c2oc3ccccc3c(=O)c2C(c2cccc(Br)c2)N1Cc1ccco1 (stereo not given)	-1.4	-0.8	20275*	12.9	-0.2
OCc1ccccc1SSc1ccccc1CO	·	·	·	1.9	·
CCc1cccc(C)c1NC(=S)NCc1ccccc1	-0.2	-0.6	2105	6.0	-2.3
O=C1CC(N2CCN(Cc3ccccc3)CC2)C(=O)N1c1ccccc1 (stereo not given)	-0.4	-0.5	23947*	8.0	0.2
Cc1ccc(NC(=O)CCC(=O)OCC(F)(F)C(F)F)cc1	-2.4	?	21194*	-6.1	1.5
Cc1ccc(S(=O)(=O)N2CCN(CC(=O)NC3CCCc4ccccc43)CC2)cc1C (stereo not given)	-0.2	-0.1	21955*!	-3.8	6.1
Cc1cccc(N2CCN(C(=O)CSCc3c(C)noc3C)CC2)c1C	0.6	-0.4	23925*	7.8	-1.5
Cc1ccc(CCN2CC(C(=O)N3CCN(c4ccc(F)cc4)CC3)CC2=O)cc1 (stereo not given)	-0.3	0.5	20552*	-0.8	0.7
COc1cc(C2c3[nH]c4ccccc4c3C[C@H]3C(=O)N(C4CC4)CC(=O)N23)ccc1OC(C)C (stereo not given in full)	-5.3	-1.2	3719	7.0	-4.0
CCOc1ccccc1NC(=S)/C(=C(\[O-])c1ccc2c(c1)OCCO2)[n+]1ccc(CC)cc1	12.6	11.4	6403	17.4	-24.1
Cc1csc(NC(=O)C(C)Oc2ccc(Cl)cc2C)n1 (stereo not given)	-0.6	-1.1	5235	-1.7	1.6
CCCCOc1ccc(S(=O)(=O)Nc2ccc(NC(C)=O)cc2)cc1	-1.7	1.4	21764*	-1.5	0.3
CSc1nnc(N2C(=O)C(O)=C(C(=O)c3ccc(C)o3)C2c2ccc(C)cc2)s1 (stereo not given)	-0.8	1.9	6400	253.7*	4.6
CSc1ncccc1C(=O)N1CCN(S(=O)(=O)c2ccccc2)CC1	-1.6	-0.8	6067	3.1	1.5
